# SSB-PriA inh = inhibitors of Klebsiella pneumoniae PriA binding to SSB C-terminal tail. actives 0.6% (n = 430,000). AID 1272365. AlphaScreen SSBct-PriA binding, biotinylated peptide. inhibition, % at 33 µM; in the data active = inhibition mostly above about 37%, no sharp cut-off; inactive = mostly below about 20%;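 note: plate controls were negative control peptide for no effect and reference peptide for full effect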
# Bead autofluor = counter-screen for toxin protease inhibitors: compound fluorescence | compound autofluorescence counterscreen, microsphere flow cytometry; stronger effect = higher value | fluorescence intensity (concentration not given with the values) | actives 3.1% (n = 360,000); in the data active = fluorescence intensity above about 16000; inconclusive = no clear call, values can overlap the other calls
# BoNT A protease = inhibitors of Botulinum neurotoxin A light chain protease; multiplex microsphere protease substrate cleavage, flow cytometry; inhibition, % at 10 µM; actives 0.17% (n = 360,000); AID 588499; note: plate controls were buffer without enzyme for full effect and enzyme alone for no effect
# Anthrax LF inh2 = anthrax lethal factor protease inhibition; multiplex microsphere protease cleavage assay, LF; actives 0.12% (n = 360,000); inhibition, % at 10 µM; AID 588501; note: plate controls were buffer without enzyme for full effect and enzyme alone for no effect
# BoNT-F LC inh = blocks Botulinum neurotoxin F light chain protease; inhibition, % at 10 µM; AID 588497; actives 0.22% (n = 360,000); Multiplex microsphere protease cleavage assay, flow cytometry; in the data active = inhibition above about 35%, passing the limit was not always enough; inconclusive = no clear call, values can overlap the other calls; note: plate controls were buffer without enzyme for full effect and enzyme alone for no effect
# Active calls of the source: *; u = inconclusive; x = no result given; ! = a repeat was not active. In the library only some 3.1% were active in any assay of this set; here they are far more common. Cut-off read from the data, not from the text of the source, unless noted: active = inhibition above about 30%; inconclusive = no clear call, values can overlap the other calls; inactive = below that.
SMILES,SSB-PriA inh,Bead autofluor,BoNT A protease,Anthrax LF inh2,BoNT-F LC inh
Cc1ccc(NC(=O)CCC(=O)NNC(=O)c2ccccc2[N+](=O)[O-])c(C)c1,-2,3457,-1,-2,-11
Cc1ccc(OCc2ccc(C(=O)NN)o2)c([N+](=O)[O-])c1,-7,4140,2,9,u
O=c1c2ccccc2c2ccccc2c(=O)n1-c1cc(Cl)ccc1Cl,3,x,x,x,x
CCC(C)(C)n1nnnc1C(c1cc2cc(C)cc(C)c2[nH]c1=O)N1CCCC1 (stereo unspecified),0,10428,10,7,2
Cn1c(C(F)(F)F)nn(CCNC(=O)C2COc3ccccc3O2)c1=O (stereo unspecified),1,x,x,x,x
Cc1ccc(C)n1-c1ccc(N2CCOCC2)c([N+](=O)[O-])c1,13,4189,2,-4,u
CC(=O)Nc1ccc(C(=O)N2CCN(CCn3cccn3)CC2)cc1,-5,x,x,x,x
O=C(CSc1cccc2cccnc12)c1ccc([N+](=O)[O-])cc1,58*,x,x,x,x
COCCCn1c(NS(=O)(=O)c2ccccc2)c(S(=O)(=O)c2ccc(C)cc2)c2nc3ccccc3nc21,72*,x,x,x,x
O=C(CSc1nc2ccccc2n1CC(=O)N1CCCC1)Nc1nccs1,-6,23314*,-1,-1,-2
COc1ccc(-n2c(O)c(C=C3C=Nc4ccccc43)c(=O)[nH]c2=O)cc1,-14,x,x,x,x
COc1ccc(-n2c(O)c(C=NNc3nc(C)cc(C)n3)c3ccccc3c2=O)cc1OC,0,x,x,x,x
CCCc1c(C(=O)NN=Cc2ccc(C)s2)nnn1-c1nonc1N,8,x,x,x,x
O=C(CCN1C(=O)/C(=C/c2cccc(Br)c2)SC1=S)NNC(=O)c1cccnc1,-20,16764*,-1,-3,-4
COc1ccc(-n2c3c(c(=O)[nH]c2=O)C(NC(=O)c2ccncc2)(C(F)(F)F)C(=O)N3)cc1 (stereo unspecified),-13,3258,-2,0,-2
CC1(C)CC(=O)CC(C)(C)N1OC(=O)c1ccncc1,0,23714*,u,-13,-1
Cc1cccc2sc(N(CCCN(C)C)C(=O)c3nc4ccccc4s3)nc12,51*,10603,0,1,1
O=C(c1cccs1)N(Cc1cccc(F)c1)C1CCS(=O)(=O)C1 (stereo unspecified),5,5123,1,5,1
CCOc1ccc(N2C[C@@H](CNC(=O)Nc3ccc(Cl)cc3)CC2=O)cc1,-7,x,x,x,x
Cc1ccc(C)c2sc(N(CCCn3ccnc3)C(=O)Cc3ccc(F)cc3)nc12,33*,x,x,x,x
CCCCc1ccc(C(=O)O)nc1,87*,5995,-3,-5,-18
CCOC(=O)c1ccc(NC(=O)N(CC)CC)cc1,-14,20244*,u,1,-1
CC(=NNS(=O)(=O)c1cccc([N+](=O)[O-])c1)c1c[nH]c2ccccc12,8,x,x,x,x
CCCC12CN3CC(CCC)(CN(C1)C3c1ccccn1)C2=O (stereo unspecified),58*,9364,1,-3,9
Cc1ccc(Cl)cc1N1CCN(C(=O)c2cn(C)c(=O)c3c2c2ccccc2n3C)CC1,5,8426,-1,-10,-6
SMILES,SSB-PriA inh,Bead autofluor,BoNT A protease,Anthrax LF inh2,BoNT-F LC inh
O=S(=O)(NCC(c1ccco1)N1CCc2ccccc21)c1ccccc1 (stereo unspecified),25*!,x,x,x,x
CCOc1ccc(C2C(=O)N(C3CCCCC3)CC(=O)N2CC2CCCO2)cc1OC (stereo unspecified),-2,11195,-1,0,-14
COc1ccc(-c2csc(NC(=O)c3ccoc3C)n2)cc1,-4,3209,0,-2,1
c1ccc2[nH]c(NCCCN3CCOCC3)nc2c1,-10,24547*,u,-5,-6
COc1ccc(CNCc2ccncc2)c(OC)c1,-6,4132,-4,-17,-8
CC(C)Cc1nnc(NS(=O)(=O)Cc2ccccc2)s1,-5,21019*,7,2,8
CC(=O)c1cccc(NC(=O)CSc2cccc3cccnc23)c1,116*,x,x,x,x
COc1cc(C2NC(=O)NC(c3ccccc3)=C2C(C)=O)ccc1OCC#N (stereo unspecified),-6,23457*,1,-2,-1
O=C(CCSc1ccccc1)N1Cc2cnc(N3CCOCC3)nc2C1,-12,x,x,x,x
C=CCNC(CC(=O)Nc1ccc(C)cc1C)C(=O)O (stereo unspecified),-11,x,x,x,x
CCOc1cc(C(=O)OCC(=O)c2c(N)n(C)c(=O)n(C)c2=O)cc(OCC)c1OCC,-9,22161*,1,2,2
Cc1cc(C(=O)NN=Cc2c[nH]c3ccccc23)c(C)o1,-4,x,x,x,x
COc1ccc(NC(=O)CSc2ccc(-c3ccccn3)nn2)cc1OC,72*,9038,-2,2,-13
COc1ccc(C2CC(=O)C3=C(C2)NC(C)=C(C(=O)Nc2ccccc2C)C3c2coc3ccc(C)cc3c2=O)cc1OC (stereo unspecified),-1,23361*,u,-2,-1
C=CCN1C(=O)c2cccc3c(N4CCCCC4)ccc(c23)C1=O,-22,6017,30*,15,14
CC(C)(Oc1ccc(Cl)cc1)C(=O)NCc1ccncc1,-10,20771*,0,-4,-1
CN1C=CC=C/C1=C1\SC(=S)N(C2CCCCC2)C1=O,33,21024*,u,-4,3
CCn1c(SCC#N)nc2c(c1=O)C1(CCCC1)Cc1ccccc1-2,-7,24128*,-2,0,-7
Cc1cc(C)n2nc(S(=O)(=O)NCCc3ccccc3)nc2n1,-5,4341,0,0,0
O=C(NNC1=NCCCCC1)c1ccccc1,-8,22558*,2,0,2
COc1ccc(OC)c(-c2cc(C(=O)Nc3c(C)n(C)n(-c4ccccc4)c3=O)no2)c1,-18,16603*,-1,-5,-4
COCCCNC(=O)c1cc(C)nc2ccc(F)cc12,-14,21925*,1,-5,2
CC(=O)c1ccc(NC(=O)C(C)Sc2ccccn2)cc1 (stereo unspecified),-9,4380,1,-2,5
Cc1cc(NC(=O)COC(=O)CSCc2ccc(Cl)c(Cl)c2)no1,-7,22915*,u,0,4
CCOc1ccc(-n2c(=O)c3sccc3n(CC(=O)NCc3ccco3)c2=O)cc1,-2,19457*,9,-11,9
SMILES,SSB-PriA inh,Bead autofluor,BoNT A protease,Anthrax LF inh2,BoNT-F LC inh
CSc1ccc(C(=O)Nc2nc(-c3ccccn3)cs2)cc1[N+](=O)[O-],33,x,x,x,x
CN(C)c1ccc(/C=C/[N+](=O)[O-])cc1,8,5524,50*,22,48*
O=S(=O)(c1ccc2oc3ccccc3c2c1)N1CCCC1,-24,4663,0,2,8
COc1ccc(-c2cn3c(C)c(C(=O)N4CCN(c5ccccc5F)CC4)sc3n2)cc1,0,5024,0,-13,-1
Cc1cc(NC(=O)Cc2ccc3c(c2)OCO3)n(-c2nc3ccc(F)cc3s2)n1,-8,x,x,x,x
CSc1ccccc1C(=O)NCCSc1ccccc1,-12,16492*,-1,-4,-2
COc1ccc2c(c1)c1ncn(CCN3CCCC3)c(=O)c1n2C,-2,21856*,-2,-1,-2
O=S(=O)(NCc1ccc2c(c1)OCO2)c1ccc(F)cc1,-7,3274,1,-17,-20
COc1cccc(C=NNC(=O)c2ccc(=O)[nH]n2)c1O,-5,x,x,x,x
CCOc1ccc(S(=O)(=O)Nc2ccc3nc(C)n(-c4ccc(F)cc4)c(=O)c3c2)c(OCC)c1,-11,x,x,x,x
CCOc1ccc2c(C)c(C(=O)O)oc2c1OCC,-9,3949,-1,1,-14

# Bioassay records deposited in PubChem by several laboratories.
